The entries come from a sample that favours hits as a whole.
TbPYK inhibitor = qHTS of Trypanosoma Brucei Inhibitors; pyruvate kinase (Trypanosoma brucei), Q57TT1; TbPYK enzyme, Kinase-Glo Plus ATP luminescence, 45 min; Potency, µM (highest dose often 76.8 µM), hits mostly inhibitors; 410,000 compounds, 0.12% hits; also: nearly all actives have a fitted effect of over 50% in size
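In this concentration-response screen, enzyme-free wells defined baseline while DMSO plates tracked drift. Each reaction combined TbPYK, substrate, compound and 130 uM ADP for 45 min at room temperature. Kinase-Glo Plus luminescence gave the signal.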
Shiga toxin inh = A qHTS for Small Molecule Inhibitors of Shiga Toxin. Vero cells, Shiga toxin protein synthesis inhibition reporter. inhibition, % at 38.7 µM. 290,000 compounds, 9.2% hits. AID 2315, 2010; in the data active = inhibition mostly above about 28%, no sharp cut-off; inactive = mostly below about 43%
LmPK inhibitor = qHTS Assay for Inhibitors of Leishmania Mexicana Pyruvate Kinase (LmPK); Q27686; purified LmPK, Kinase-Glo ATP luminescence, 1 h; Potency, µM (highest dose often 57.5 µM), most hits filed as inhibitors; 290,000 compounds, 0.37% hits; AID 1721, 2009
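ATP generated from ADP (0.1 mM) and PEP (0.5 mM) by 0.1 nM LmPK over 1 h at room temperature (pH 7.2 imidazole buffer) was detected by coupled luciferase luminescence. Values were normalized to uninhibited and no-enzyme wells.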
FBPA Giardia inh = qHTS Assay for Inhibitors of Fructose-1,6-bisphosphate Aldolase from Giardia Lamblia. purified Giardia FBPA. A8B2U2. Potency, µM (series often up to 59.6 µM), most hits filed as inhibitors. 290,000 compounds, 0.71% hits; also: nearly all actives have a fitted effect of over 55% in size
Target sequence (A8B2U2 whole entry, looked up): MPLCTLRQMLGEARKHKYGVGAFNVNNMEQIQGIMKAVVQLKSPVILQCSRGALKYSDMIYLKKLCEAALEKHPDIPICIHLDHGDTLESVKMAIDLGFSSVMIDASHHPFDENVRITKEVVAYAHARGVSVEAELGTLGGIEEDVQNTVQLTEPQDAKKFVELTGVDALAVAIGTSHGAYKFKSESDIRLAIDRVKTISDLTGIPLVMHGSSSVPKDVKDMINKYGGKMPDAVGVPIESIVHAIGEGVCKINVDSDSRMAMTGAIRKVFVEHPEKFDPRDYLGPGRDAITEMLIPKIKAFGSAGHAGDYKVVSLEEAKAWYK
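Giardia FBPA (40 nM reagent) was preincubated 10 min at RT with compound (up to 57.5 uM final), then substrate plus GAPDH/TPI/NAD/arsenate coupling system with diaphorase/resazurin was added; resorufin fluorescence (525/598 nm) was read after 20 min.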
CHX counter = Cycloheximide Counterscreen for Small Molecule Inhibitors of Shiga Toxin. AID 2314, 2010. cell reporter, cycloheximide protein synthesis inhibition counterscreen. max response, %. 300,000 compounds, 12% hits; in the data active = max response mostly above about 13%, no sharp cut-off; inactive = mostly below about 14%; also: read at 38.3 µM for the half of the compounds with a filed dose
RE007 growth inh = qHTS Assay for Inhibitors of the HIV-1 protein Vpr. AID 651644, 2012. S. pombe RE007 Vpr strain, BacTiter-Glo ATP luminescence, 24 h. 360,000 compounds, 0.21% hits. Potency, µM (series often up to 92.2 µM), hits mostly inhibitors; active = well fitted falling curve with a large enough effect; inconclusive = small, poorly fitted or top-dose-only effect; inactive = no such curve, though single readings can be large or run the other way; also: nearly all actives have a fitted effect of over 50% in size
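Fission yeast RE007 carrying one integrated HIV-1 vpr copy, seeded at OD 0.01 in PMG+AL medium with 23 nL pinned compound. Grown 24 h at 30 degrees; viability read by BacTiter-Glo luminescence after 5 min.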
A number is an active result; - = inactive; ? = inconclusive; . = no result given. Unless noted, calls follow the shape of the dose curve; as a rule, active = well fitted curve in the direction sought with a large enough effect; inconclusive = small, poorly fitted or top-dose-only effect, or another doubt; inactive = no such curve, though single readings can be large; an effect the other way counts as inactive or inconclusive.

SMILES	TbPYK inhibitor	Shiga toxin inh	LmPK inhibitor	FBPA Giardia inh	CHX counter	RE007 growth inh
Cc1ccc(N=Nc2c(N)nn3c(C)cc(C)nc23)cc1	-	-	-	-	21	?
CC(=O)c1ccc2noc(-c3ccc(C)cc3)c2c1	-	-	-	-	-	-
COc1cc(CC2C(=O)N(C)C(=O)N(C)C2=O)ccc1OCc1ccccc1	-	-	-	-	-	-
Cc1cnc(NC(=O)c2cc3c(s2)CCCC3)s1	-	61	-	-	40	-
Cc1ccc(Nc2nc(CSc3nnc(-c4cccnc4)n3-c3ccccc3C)cs2)cc1	-	-	-	-	23.6	-
CCCCCCCCSc1nnc(-c2ccc(OC)cc2)o1	-	-	-	-	-	-
O=C(NNC(=O)C1CCC1)c1cccc(Cl)c1	-	.	.	.	.	-
COC(=O)Cc1csc(Nc2ccccc2)n1	-	96.7	-	-	31.2	-
O=C(NNC(=O)C1C2CCC(C2)C1C(=O)O)c1cccc(Cl)c1 (stereo not given)	-	-	-	-	19.4	-
Cc1ccc(-c2nc3ncccc3o2)cc1NC(=O)c1cc2ccccc2o1	-	-	-	-	-	-
O=C(Nc1nc2ccsc2c(=O)s1)c1ccc(F)cc1Cl	-	73	-	-	33	-
COC(C)(C)CCCC(C)C/C=C/C(C)=C/C(=O)O (stereo not given)	.	.	.	-	.	.
CNS(=O)(=O)c1cccc(C(=O)OCC(=O)Nc2ccc(N3CCCCC3)cc2)c1	-	-	-	-	-	-
O=C(CSCc1ccccc1Cl)Nc1ccc2c(c1)OCCO2	-	95	-	-	58	-
Cc1ccc(Oc2ncc(-c3ccc(Cl)cc3)cn2)cc1	-	-	-	-	-	-
CCOc1ccc(N=NC2C(=O)N(C(N)=S)N=C2C)cc1 (stereo not given)	-	.	-	?	28.0	?
Cc1cccc(C)c1NC(=O)c1c[nH]c2ccccc12	-	74	-	-	16	-
Cc1nn(-c2ccccc2)c2sc(C(=O)N3CCOCC3)cc12	-	44	-	-	43	-
COc1cccc(NC(=O)Nc2cccc(C(=O)O)c2)c1	-	47.1	-	-	25.9	-
CCN1CCC[C@@H]1CNC(=O)c1cc(S(=O)(=O)CC)ccc1OC	-	.	.	.	.	.
CC(C)N(C(=O)COc1ccc(Br)cc1Cl)C(C)C	-	-	-	-	-	-
COC(=O)C(Cc1c[nH]c2ccccc12)NC(=O)COc1ccc(Cl)cc1Cl (stereo not given)	-	-	.	.	28.7	.
O=C(CCc1nc(-c2cccs2)no1)Nc1cccc([N+](=O)[O-])c1	-	.	.	.	.	.
CN=C1S/C(=C\c2ccc(N3CCOCC3)cc2C)C(=O)N1C	-	-	-	-	-	-
COc1cccc2cc(C(=O)Nc3cccc(C)n3)c(=O)oc12	-	66	-	-	77	-
SMILES	TbPYK inhibitor	Shiga toxin inh	LmPK inhibitor	FBPA Giardia inh	CHX counter	RE007 growth inh
Cc1ccc(SCC(=O)N2CCCC2)cc1	-	124	-	-	23	-
COc1ccc(C(=O)NCCNc2ccccc2[N+](=O)[O-])cc1	-	77	-	-	32	-
CCc1ccc(NC(=O)CN(c2ccc(C)cc2)S(=O)(=O)c2cccs2)cc1	-	.	.	.	.	.
Fc1ccc(NC(=S)NCCc2ccc(Cl)cc2)cc1	-	93	-	-	48	-
Cc1nn2c(=O)cc(COC(=O)c3cccs3)nc2s1	-	.	.	.	.	.
C[C@H]1C[C@@H]2[C@H]([C@@H](O)C[C@@]3(C)[C@H]2CC[C@]3(O)C(=O)COC(=O)CCC(=O)O)[C@@]2(C)C=CC(=O)C=C12	-	.	.	.	.	.
Cc1ccc(N2C(=O)CSC23C(=O)N(CC(=O)Nc2ccccc2F)c2ccccc23)cc1C (stereo not given)	-	.	.	.	.	.
CN/N=C(\Cc1nc2ccccc2[nH]1)c1ccc([N+](=O)[O-])cc1	-	57	-	-	32	-
COc1ccccc1CN1CCCC2(CCN(C(=O)c3ccncc3)CC2)C1	-	.	.	-	.	.
COc1cc(/C=N/O)ccc1Oc1ccc([N+](=O)[O-])cc1[N+](=O)[O-]	-	-	-	-	-	-
O=C(OCc1cc(=O)n2c(n1)sc1ccccc12)c1ccc(O)cc1O	-	-	-	-	-	-

Screens: PubChem BioAssay, National Center for Advancing Translational Sciences (NCATS)
